The source of these data is paper PMC7862700, “An all-to-all approach to the identification of sequence-specific readers for epigenetic DNA modifications on cytosine”.

What all share (test): DAPPL (digital affinity profiling via proximity ligation, sequencing); 10 mM Tris-HCl pH 7.5, 50 mM NaCl, 1 mM DTT, 4% glycerol, room temperature, 30 min; GST-TFs on glutathione beads, 16-mer random dsDNA library, 0.1% formaldehyde crosslink after washing; high values mean tight binding
Common to all, as to settings: protein: recombinant; tags: N-terminal GST; dsDNA, one strand shown

One test has as its target T1, ELK1 (Homo sapiens, UniProt P19419 1-428).
T1 sequence: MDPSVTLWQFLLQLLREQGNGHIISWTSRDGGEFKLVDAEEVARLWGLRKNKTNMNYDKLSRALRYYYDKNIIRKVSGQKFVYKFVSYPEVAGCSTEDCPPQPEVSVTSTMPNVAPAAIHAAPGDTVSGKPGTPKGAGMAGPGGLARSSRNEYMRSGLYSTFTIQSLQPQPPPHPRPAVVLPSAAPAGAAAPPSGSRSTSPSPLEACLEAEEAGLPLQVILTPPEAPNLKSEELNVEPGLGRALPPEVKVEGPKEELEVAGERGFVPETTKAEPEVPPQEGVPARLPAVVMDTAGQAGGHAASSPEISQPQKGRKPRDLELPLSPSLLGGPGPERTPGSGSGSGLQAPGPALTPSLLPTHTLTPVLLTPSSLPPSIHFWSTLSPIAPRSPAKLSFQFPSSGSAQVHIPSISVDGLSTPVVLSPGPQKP
In a few lines: (§1)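 Binding signal is given per hexamer as its read frequency for a factor divided by its frequency in the tag-only sample. GST-fused human transcription factors were expressed in yeast, captured on glutathione beads, barcoded with DNA and pooled with that sample, then incubated with 200 nmole of a 16-mer random double-stranded DNA library in Tris/NaCl/DTT/glycerol buffer for 30 min at room temperature. The pools were then washed, crosslinked, proximity-ligated, amplified by PCR and sequenced on an Illumina NextSeq500.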

The target in a further test is T2, ERG (Homo sapiens, UniProt P11308 1-479).
T2 sequence: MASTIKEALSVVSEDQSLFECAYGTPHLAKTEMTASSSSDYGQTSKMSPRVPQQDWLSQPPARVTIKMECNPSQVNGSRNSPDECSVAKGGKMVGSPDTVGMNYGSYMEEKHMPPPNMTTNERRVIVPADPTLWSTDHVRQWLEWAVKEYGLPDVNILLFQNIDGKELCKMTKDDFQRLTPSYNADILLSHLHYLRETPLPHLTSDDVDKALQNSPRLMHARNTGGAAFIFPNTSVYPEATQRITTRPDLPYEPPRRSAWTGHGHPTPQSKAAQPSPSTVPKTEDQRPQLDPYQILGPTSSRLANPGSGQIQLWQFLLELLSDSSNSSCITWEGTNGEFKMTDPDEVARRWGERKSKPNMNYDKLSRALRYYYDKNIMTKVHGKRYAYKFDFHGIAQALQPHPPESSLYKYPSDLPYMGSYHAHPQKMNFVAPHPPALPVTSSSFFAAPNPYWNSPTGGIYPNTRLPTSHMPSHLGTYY
In a few lines:
as §1

A further test deals with ELF1 (Homo sapiens, UniProt P32519 1-619). In a few lines: as §1
Sequence of ELF1 (P32519 whole entry): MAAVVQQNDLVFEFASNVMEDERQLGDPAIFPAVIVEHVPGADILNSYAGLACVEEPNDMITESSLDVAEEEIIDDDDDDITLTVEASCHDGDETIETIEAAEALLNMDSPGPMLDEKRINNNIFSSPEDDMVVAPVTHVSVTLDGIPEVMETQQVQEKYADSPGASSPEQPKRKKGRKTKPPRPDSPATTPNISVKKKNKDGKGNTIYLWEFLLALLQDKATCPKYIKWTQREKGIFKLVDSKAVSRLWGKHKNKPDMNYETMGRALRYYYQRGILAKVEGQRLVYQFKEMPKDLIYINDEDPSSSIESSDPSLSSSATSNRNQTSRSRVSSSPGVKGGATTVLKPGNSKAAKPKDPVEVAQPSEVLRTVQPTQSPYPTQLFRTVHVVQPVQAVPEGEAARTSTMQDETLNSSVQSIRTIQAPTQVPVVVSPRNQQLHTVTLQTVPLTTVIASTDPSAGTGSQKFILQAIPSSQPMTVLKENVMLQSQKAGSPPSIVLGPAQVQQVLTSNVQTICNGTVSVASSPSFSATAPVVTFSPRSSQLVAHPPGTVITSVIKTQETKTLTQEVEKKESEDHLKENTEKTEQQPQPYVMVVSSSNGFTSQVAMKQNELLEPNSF
The next test concerns the target SPIB (Homo sapiens, UniProt Q01892 1-262). A digest of the protocol: as §1
Another test deals with T3, SPIC (Homo sapiens, UniProt Q8N5J4 1-248).
T3 sequence: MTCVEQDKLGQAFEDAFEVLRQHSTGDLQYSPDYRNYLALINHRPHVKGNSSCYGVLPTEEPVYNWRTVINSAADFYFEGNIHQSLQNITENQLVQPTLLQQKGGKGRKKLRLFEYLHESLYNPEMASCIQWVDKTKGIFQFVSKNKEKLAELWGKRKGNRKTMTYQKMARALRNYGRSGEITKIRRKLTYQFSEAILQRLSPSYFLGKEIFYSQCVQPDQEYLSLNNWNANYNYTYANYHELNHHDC
A digest of the protocol:
as §1

A further test addresses T4, ELK4 (Homo sapiens, UniProt P28324-2 1-405).
T4 sequence: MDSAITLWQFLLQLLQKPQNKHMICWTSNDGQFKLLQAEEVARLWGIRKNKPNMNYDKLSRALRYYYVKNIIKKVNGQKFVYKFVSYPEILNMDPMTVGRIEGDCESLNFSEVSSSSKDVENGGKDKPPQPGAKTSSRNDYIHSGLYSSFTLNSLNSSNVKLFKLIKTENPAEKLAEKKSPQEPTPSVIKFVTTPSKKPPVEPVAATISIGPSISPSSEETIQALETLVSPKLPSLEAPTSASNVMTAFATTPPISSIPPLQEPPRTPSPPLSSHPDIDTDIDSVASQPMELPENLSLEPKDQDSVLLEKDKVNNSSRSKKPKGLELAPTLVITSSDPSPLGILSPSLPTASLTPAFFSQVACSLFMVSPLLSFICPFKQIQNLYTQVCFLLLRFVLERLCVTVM
In a few lines:
as §1

Another test has as its target T5, ETV2 (Homo sapiens, UniProt O00321 1-342).
T5 sequence: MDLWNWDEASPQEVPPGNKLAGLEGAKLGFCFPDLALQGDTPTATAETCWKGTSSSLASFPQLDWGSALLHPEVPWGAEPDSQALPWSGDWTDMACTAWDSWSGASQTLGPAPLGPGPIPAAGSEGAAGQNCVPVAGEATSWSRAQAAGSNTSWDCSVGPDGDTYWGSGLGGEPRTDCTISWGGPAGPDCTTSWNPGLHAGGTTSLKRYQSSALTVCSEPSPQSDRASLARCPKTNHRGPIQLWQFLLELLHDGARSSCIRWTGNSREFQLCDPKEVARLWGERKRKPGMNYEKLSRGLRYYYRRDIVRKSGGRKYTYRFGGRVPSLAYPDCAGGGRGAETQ
In a few lines: as §1

The target in another test is T6, ETV3L (Homo sapiens, UniProt Q6ZN32 1-361).
T6 sequence: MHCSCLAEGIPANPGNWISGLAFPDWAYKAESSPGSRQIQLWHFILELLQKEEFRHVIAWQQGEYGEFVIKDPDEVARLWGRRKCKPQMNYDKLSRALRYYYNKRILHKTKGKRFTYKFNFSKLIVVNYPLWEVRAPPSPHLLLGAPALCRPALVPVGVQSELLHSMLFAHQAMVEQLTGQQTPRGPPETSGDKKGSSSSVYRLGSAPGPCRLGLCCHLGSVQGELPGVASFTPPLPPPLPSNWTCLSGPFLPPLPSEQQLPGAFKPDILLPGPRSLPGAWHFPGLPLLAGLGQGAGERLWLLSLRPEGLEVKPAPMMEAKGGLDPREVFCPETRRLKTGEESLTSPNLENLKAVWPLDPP
In a few lines:
as §1

Another test concerns the target T7, ETV3 (Homo sapiens, UniProt P41162-2 1-143).
T7 sequence: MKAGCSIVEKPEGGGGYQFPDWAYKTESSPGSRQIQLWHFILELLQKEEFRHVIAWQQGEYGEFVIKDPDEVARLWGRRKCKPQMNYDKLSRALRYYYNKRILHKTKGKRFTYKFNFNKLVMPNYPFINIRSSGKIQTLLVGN
In a few lines:
as §1

In a further test the target is ELF4 (Homo sapiens, UniProt Q99607 1-663). A digest of the protocol: as §1
Sequence of ELF4 (Q99607 whole entry): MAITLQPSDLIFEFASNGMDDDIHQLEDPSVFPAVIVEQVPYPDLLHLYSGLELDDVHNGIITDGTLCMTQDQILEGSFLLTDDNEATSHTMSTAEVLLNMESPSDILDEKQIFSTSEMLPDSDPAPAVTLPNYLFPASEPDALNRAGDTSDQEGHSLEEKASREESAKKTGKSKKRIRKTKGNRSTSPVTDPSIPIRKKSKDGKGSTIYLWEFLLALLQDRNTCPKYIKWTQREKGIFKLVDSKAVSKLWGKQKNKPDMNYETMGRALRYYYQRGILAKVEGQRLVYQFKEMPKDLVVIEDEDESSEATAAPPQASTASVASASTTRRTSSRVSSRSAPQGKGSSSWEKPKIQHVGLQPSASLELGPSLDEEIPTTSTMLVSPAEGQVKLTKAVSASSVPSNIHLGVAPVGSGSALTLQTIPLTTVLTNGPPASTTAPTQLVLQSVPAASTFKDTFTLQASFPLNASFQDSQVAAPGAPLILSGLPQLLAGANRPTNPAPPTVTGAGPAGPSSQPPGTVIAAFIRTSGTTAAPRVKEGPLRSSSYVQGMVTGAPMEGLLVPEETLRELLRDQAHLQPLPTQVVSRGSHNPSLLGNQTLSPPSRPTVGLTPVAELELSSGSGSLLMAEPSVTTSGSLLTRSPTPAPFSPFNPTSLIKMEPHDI
In a further test the target is T8, ELF3 (Homo sapiens, UniProt P78545 1-371).
T8 sequence: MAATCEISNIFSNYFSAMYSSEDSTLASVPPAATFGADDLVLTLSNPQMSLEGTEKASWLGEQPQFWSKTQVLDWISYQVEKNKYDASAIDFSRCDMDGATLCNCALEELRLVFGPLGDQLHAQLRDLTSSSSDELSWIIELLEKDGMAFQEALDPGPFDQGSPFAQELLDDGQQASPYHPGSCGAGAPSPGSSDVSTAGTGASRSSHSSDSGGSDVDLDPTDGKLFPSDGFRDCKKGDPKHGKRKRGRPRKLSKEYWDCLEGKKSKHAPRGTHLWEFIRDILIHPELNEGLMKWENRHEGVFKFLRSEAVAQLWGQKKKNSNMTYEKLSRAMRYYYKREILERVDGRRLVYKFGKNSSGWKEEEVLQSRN
A digest of the protocol:
as §1

The target of a further test is CRX (Homo sapiens, UniProt O43186 1-299). In a few lines:
as §1

The next test concerns the target ETV1 (Homo sapiens, UniProt P50549 1-477). A digest of the protocol: as §1

Sequence of CRX (O43186 whole entry): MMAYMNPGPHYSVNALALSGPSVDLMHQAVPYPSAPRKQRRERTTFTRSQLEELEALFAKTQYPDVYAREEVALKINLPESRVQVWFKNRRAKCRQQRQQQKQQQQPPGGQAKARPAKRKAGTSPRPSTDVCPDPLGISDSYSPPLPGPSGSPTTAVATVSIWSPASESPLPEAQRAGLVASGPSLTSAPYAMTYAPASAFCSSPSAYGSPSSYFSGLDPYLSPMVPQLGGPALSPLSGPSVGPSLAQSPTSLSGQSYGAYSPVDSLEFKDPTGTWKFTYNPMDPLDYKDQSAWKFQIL
Sequence of ETV1 (P50549 whole entry): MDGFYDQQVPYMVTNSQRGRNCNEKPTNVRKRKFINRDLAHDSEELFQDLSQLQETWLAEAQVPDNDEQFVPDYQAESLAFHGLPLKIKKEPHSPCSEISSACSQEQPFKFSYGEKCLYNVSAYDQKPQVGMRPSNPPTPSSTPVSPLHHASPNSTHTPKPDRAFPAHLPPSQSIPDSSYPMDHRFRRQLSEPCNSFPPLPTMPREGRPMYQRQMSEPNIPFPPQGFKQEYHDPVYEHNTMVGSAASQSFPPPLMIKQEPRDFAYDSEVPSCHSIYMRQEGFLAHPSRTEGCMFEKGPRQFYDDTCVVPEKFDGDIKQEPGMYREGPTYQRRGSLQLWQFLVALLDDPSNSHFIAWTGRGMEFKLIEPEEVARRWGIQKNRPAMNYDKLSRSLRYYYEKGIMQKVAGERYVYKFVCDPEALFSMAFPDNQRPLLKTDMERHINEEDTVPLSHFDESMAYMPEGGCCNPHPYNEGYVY
Sequence of SPIB (Q01892 whole entry): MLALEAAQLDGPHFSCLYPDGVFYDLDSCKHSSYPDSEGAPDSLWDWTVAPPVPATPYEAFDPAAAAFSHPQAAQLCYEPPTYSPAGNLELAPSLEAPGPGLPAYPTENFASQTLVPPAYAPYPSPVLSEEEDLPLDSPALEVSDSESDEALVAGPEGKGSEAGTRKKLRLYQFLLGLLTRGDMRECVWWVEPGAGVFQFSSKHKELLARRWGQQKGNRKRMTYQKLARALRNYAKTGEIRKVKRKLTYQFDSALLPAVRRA

On to GCCCTG, for which the binding signal with ELK1 was 1.12 fold enrichment (6-mer frequency, TF over GST control); with ERG, 1 fold enrichment (6-mer frequency, TF over GST control); in the test with ELF1 it was 1.06 fold enrichment (6-mer frequency, TF over GST control); in the test with SPIB, 1.07 fold enrichment (6-mer frequency, TF over GST control); in the test with SPIC, 1.11 fold enrichment (6-mer frequency, TF over GST control); with ELK4, 1.04 fold enrichment (6-mer frequency, TF over GST control). Also, the binding signal was 1 fold enrichment (6-mer frequency, TF over GST control) with ETV2; 1.08 fold enrichment (6-mer frequency, TF over GST control) in the test with ETV3L; 1.04 fold enrichment (6-mer frequency, TF over GST control) with ETV3.

As for GTTGTC, the binding signal is 1.1 fold enrichment (6-mer frequency, TF over GST control) in the test with SPIC and 1.02 fold enrichment (6-mer frequency, TF over GST control) in the test with ELK4.

For the sequence GGTCCA, the binding signal with SPIC was 1.02 fold enrichment (6-mer frequency, TF over GST control).

In the case of GACTCG, the binding signal in the test with SPIC is 1.02 fold enrichment (6-mer frequency, TF over GST control).

Consider AGACTC, for which the binding signal with SPIC was 1.06 fold enrichment (6-mer frequency, TF over GST control).

As for CTAAGG, the binding signal in the test with SPIC is 1.06 fold enrichment (6-mer frequency, TF over GST control); with ELF4, 1.02 fold enrichment (6-mer frequency, TF over GST control); with ELF3, 1.02 fold enrichment (6-mer frequency, TF over GST control); with CRX it was 1.12 fold enrichment (6-mer frequency, TF over GST control); in the test with ETV1, 1.01 fold enrichment (6-mer frequency, TF over GST control).
